Screening results: PubChem BioAssay, Sanford-Burnham Center for Chemical Genomics
This is a sample that favours compounds with a hit; in the whole collection about 3% have one here.
SENP6 inh: blocks the human protease SENP6; Q9GZR1; Recombinant SENP6 catalytic domain, aminoluciferin luminescence; inhibition, % at 10 µM; hit rate 1.8% among 330,000;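 active = inhibition above about 50% at the single tested dose, limit read from the data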
TRAIL sens C8: sensitizes caspase-8 expressing cells to TRAIL | NB7+C8 cells + TRAIL, ATPlite viability luminescence | hit rate 1% among 360,000 | inhibition (viability loss, TRAIL sensitization), % at 10 µM;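 active = compounds causing at least 50% loss of cell viability in the single-dose screen, relative to plate controls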
SENP8 block-1: inhibitors of human SENP8 protease; Q96LD8; recombinant SENP8, Nedd8 substrate fluorescence; inhibition, % at 20 µM; hit rate 0.64% among 360,000; in the data active = inhibition mostly above about 40%, no sharp cut-off; inactive = mostly below about 27%
Target sequence (Q96LD8 whole entry, looked up): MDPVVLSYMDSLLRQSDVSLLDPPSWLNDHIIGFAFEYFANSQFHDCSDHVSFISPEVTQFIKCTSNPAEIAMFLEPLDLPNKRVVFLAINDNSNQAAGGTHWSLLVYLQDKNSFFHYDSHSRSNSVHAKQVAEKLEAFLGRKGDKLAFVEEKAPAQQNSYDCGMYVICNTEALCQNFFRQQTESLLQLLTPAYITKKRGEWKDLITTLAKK
SENP8 block-2: SENP8 protease inhibition | inhibition, % at 10 µM | AID 2540 | purified SENP8, Z-RLRGG-aminoluciferin cleavage, luminescence | Q96LD8 | hit rate 1.2% among 330,000; in the data active = inhibition above about 50%
PPC-1+TRAIL kill: compounds killing PPC-1 cancer cells with TRAIL present (potentiator screen, no TRAIL-free arm). PPC-1 cells + TRAIL, ATPLite viability luminescence. cell killing (% activity), % at 4 µM or 5 µM. hit rate 0.41% among 220,000;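 active = cell killing above 50% in the first pass at 4 µM, then a duplicate retest at 5 µM averaging 50% or more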
SENP7 inh: blocks the human protease SENP7 | recombinant SENP7, Z-RLRGG-aminoluciferin luminescence, 40 min | hit rate 1.5% among 330,000 | inhibition, % at 5 µM | Q9BQF6;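 active = inhibition above about 50% at the single test dose, limit read from the data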
Target sequence (Q9BQF6 706-1050 limits assumed): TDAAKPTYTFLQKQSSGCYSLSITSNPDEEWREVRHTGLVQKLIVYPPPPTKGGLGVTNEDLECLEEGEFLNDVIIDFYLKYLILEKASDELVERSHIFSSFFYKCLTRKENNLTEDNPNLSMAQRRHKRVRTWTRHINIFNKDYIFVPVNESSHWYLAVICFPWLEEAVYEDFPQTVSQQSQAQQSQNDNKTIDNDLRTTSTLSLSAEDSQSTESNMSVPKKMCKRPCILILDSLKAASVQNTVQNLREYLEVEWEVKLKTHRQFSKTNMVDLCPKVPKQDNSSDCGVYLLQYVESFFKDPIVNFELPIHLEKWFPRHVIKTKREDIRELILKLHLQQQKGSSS
SENP8 conf: confirmation of human SENP8 protease inhibitors; inhibition, % at 12.5 µM; Recombinant SENP8, Z-RLRGG-aminoluciferin luminescence, 60 min; hit rate 40% among 6,200; shares compounds with SENP7 inh;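 active = mean inhibition across replicates above about 50%, limit read from the data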
SENP6 confirm: human SENP6 inhibition, confirmed; hit rate 58% among 6,200; inhibition, % at 12.5 µM; shares compounds with SENP7 inh; recombinant SENP6, Z-RLRGG-aminoluciferin luminescence; AID 488915
SENP7 confirm: confirmation of human SENP7 protease inhibitors; shares compounds with SENP7 inh; recombinant SENP7, Z-RLRGG-aminoluciferin luminescence, 40 min; inhibition, % at 12.5 µM; hit rate 69% among 6,200; AID 488917
Casp3 select: caspase-3 inhibition (SENP selectivity assay); purified caspase-3, Z-DEVD-aminoluciferin luminescence, 60 min; hit rate 60% among 6,200; shares compounds with SENP7 inh; inhibition, % at 12.5 µM;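 active = mean inhibition above about 50%, limit read from the data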
SENP luc ctr: luminescence interference (SENP counter-screen). shares compounds with SENP7 inh. Pre-incubated SENP8/Z-RLRGG-aminoluciferin, luciferase luminescence interference. inhibition, % at 12.5 µM. hit rate 39% among 6,200. AID 488919;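 active = mean inhibition above about 50% when retested at one dose, limit read from the data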
Each line names hits and unclear results; the compound was inactive in the other large screens (follow-up assays come after a bar, where shown).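 Rule for the calls, unless noted: active = mean inhibition above about 50% in the one-dose retest (limit read from the data); inactive = the rest.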

CN(C)c1ccc(-c2cc3ccccc3c(=O)o2)cc1	SENP6 inh 77, TRAIL sens C8 57, SENP8 block-2 84, SENP7 inh 66 (no result: PPC-1+TRAIL kill) | SENP8 conf inactive | SENP6 confirm inactive | SENP7 confirm inactive | Casp3 select inactive | SENP luc ctr inactive
O=c1nc(/C=C/c2ccc(O)c(O)c2)oc2ccccc12	none (no result: SENP6 inh, SENP8 block-2, SENP7 inh)
COc1ccc(OC)c(NC(=O)/C=C/c2ccccc2[N+](=O)[O-])c1	none
O=C(Nc1ccc(COc2ccccc2)cc1)c1cccc([N+](=O)[O-])c1	SENP7 inh 63 | SENP8 conf inactive | SENP6 confirm inactive | SENP7 confirm inactive | Casp3 select inactive | SENP luc ctr inactive
COc1ccc(NC(=O)c2ccccc2NS(=O)(=O)c2ccc(CNC(C)=O)cc2)c(OC)c1	none (no result: PPC-1+TRAIL kill)
COc1ccc(OC)c(-n2nnnc2SCC(=O)Nc2ccc3c(c2)OCCO3)c1	none
Cn1nc(/C=C/c2ccccc2)ccc1=O	SENP6 inh 54, SENP7 inh 58 | SENP8 conf inactive | SENP6 confirm inactive | SENP7 confirm 76 | Casp3 select 76 | SENP luc ctr 55
CC1(C(=O)Nc2cnc3ccccc3c2)CCN1CCOc1ccccc1 (stereo unspecified)	none (no result: SENP6 inh, SENP8 block-2, PPC-1+TRAIL kill, SENP7 inh)
CCn1nccc1NC(=O)c1ccc2sc([C@@H]3O[C@H](CO)[C@H](O)[C@H](O)[C@H]3O)nc2c1	none (no result: SENP6 inh, SENP8 block-2, PPC-1+TRAIL kill, SENP7 inh)
COc1ccc(/C=N/N=C2/NC(=O)CC(C(=O)O)S2)cc1 (stereo unspecified)	none
Cc1oc2ccc(OCc3ccccc3Cl)cc2c1C(=O)O	SENP6 inh 62 (no result: PPC-1+TRAIL kill) | SENP8 conf inactive | SENP6 confirm inactive | SENP7 confirm 51 | Casp3 select 55 | SENP luc ctr inactive
COc1cc(C(C#N)N2N=C(c3ccccc3)CC2c2ccccc2)ccc1O (stereo unspecified)	SENP6 inh 65.9, SENP7 inh 78.5 | SENP8 conf inactive | SENP6 confirm inactive | SENP7 confirm inactive | Casp3 select inactive | SENP luc ctr inactive
Cc1occc1C(=O)Nc1cc(C(C)(C)C)on1	SENP6 inh 96.0, SENP8 block-2 93.5, SENP7 inh 96.7 | SENP8 conf 93.2 | SENP6 confirm 95.0 | SENP7 confirm 101.5 | Casp3 select 96.6 | SENP luc ctr 94.9
O=C(COC(=O)c1cccnc1Cl)c1ccc(Cl)s1	SENP6 inh 55.9, SENP7 inh 76.3 (no result: PPC-1+TRAIL kill) | SENP8 conf 67.0 | SENP6 confirm 62.9 | SENP7 confirm 87.5 | Casp3 select 79.9 | SENP luc ctr 76.0
Cc1cc(C)cc(OCCNC(=O)C2CCN(S(=O)(=O)c3ccccc3)CC2)c1	none (no result: PPC-1+TRAIL kill)
COc1ccc(-c2[nH][nH]c(=O)c2NC(=O)c2ccccc2Br)cc1	none (no result: SENP6 inh, SENP8 block-2, PPC-1+TRAIL kill, SENP7 inh)
c1ccc(Nc2ccccc2Nc2ccccn2)nc1	none
Cc1ccc(C(OCC(O)CNCc2ccc(F)cc2)c2ccccc2)cc1 (stereo unspecified)	none (no result: PPC-1+TRAIL kill)
Cc1cc(NC(=S)Nc2cccc3ccccc23)n[nH]1	none
Oc1ccc(C[C@H]2CNC(=S)N2CC2CCCN2C[C@H](Cc2ccccc2)N2C[C@H](Cc3ccc(O)cc3)N(CCc3ccccc3)C2=S)cc1 (stereo partly specified)	none (no result: SENP6 inh, SENP8 block-2, PPC-1+TRAIL kill, SENP7 inh)
CCc1ccc2c(c1)C(=O)C[C@]1(CCC[C@H](C)C1)O2	none (no result: PPC-1+TRAIL kill)
CC1(C(=O)Nc2cccc3ccccc23)CC1(Br)Br (stereo unspecified)	SENP6 inh 60 | SENP8 conf inactive | SENP6 confirm inactive | SENP7 confirm inactive | Casp3 select inactive | SENP luc ctr inactive
C/C(=N\NC(=O)c1cccc(Cl)c1)C1C(=O)c2ccccc2C1=O	SENP6 inh 97, SENP8 block-2 92, SENP7 inh 74 | SENP8 conf inactive | SENP6 confirm 97 | SENP7 confirm 101 | Casp3 select 88 | SENP luc ctr 81
Cc1nc(C)c(-c2csc(Nc3ccccn3)n2)s1	SENP6 inh 74.1, SENP8 block-2 61.4, SENP7 inh 54.1 (no result: PPC-1+TRAIL kill) | SENP8 conf inactive | SENP6 confirm 65.0 | SENP7 confirm 87.9 | Casp3 select inactive | SENP luc ctr 67.5
CC(=O)Nc1nnc([N+](=O)[O-])s1	none (no result: SENP6 inh, SENP8 block-2, PPC-1+TRAIL kill, SENP7 inh)
CCOc1ccc(N2CC(O)=C(c3ccccc3)C2=N)cc1	none
COc1ccc(NC(=O)OC(C)C)cc1	SENP6 inh 55 | SENP8 conf inactive | SENP6 confirm inactive | SENP7 confirm 71 | Casp3 select 75 | SENP luc ctr inactive
Cc1cc(Br)ccc1NC(=O)C1CCN(C(=O)c2ccco2)CC1	none (no result: PPC-1+TRAIL kill)
Cc1ccc(C=C2C(=O)c3ccccc3C2=O)o1	SENP6 inh 97, SENP8 block-2 79, SENP7 inh 95 | SENP8 conf 96 | SENP6 confirm 97 | SENP7 confirm 101 | Casp3 select 96 | SENP luc ctr 75
O=C(CN1CCOCC1)Nc1ccc(Cl)cn1	none (no result: PPC-1+TRAIL kill)
CN=c1scc(-c2cccs2)n1/N=C/c1ccc(O)c(O)c1O	SENP6 inh 79.2, TRAIL sens C8 90.8, SENP8 block-2 82.3, SENP7 inh 57.2 | SENP8 conf 94.7 | SENP6 confirm 95.0 | SENP7 confirm 99.2 | Casp3 select 80.1 | SENP luc ctr 82.3
C/C(=N\NC(=O)c1ccc(-n2cnnn2)cc1)c1ccc(Cl)cc1	none (no result: PPC-1+TRAIL kill)
CN(C)C(=O)COC(=O)c1ccccc1Nc1ccc(SC(F)F)cc1	SENP8 block-2 52.1, SENP7 inh 62.0 | SENP8 conf inactive | SENP6 confirm 59.7 | SENP7 confirm 84.2 | Casp3 select inactive | SENP luc ctr inactive
O=C1CCC(=O)N1c1ccc(-c2nc3sc4c(c3c(=O)o2)CCC4)cc1	none
O=C(N/N=C/C(Br)=C\c1ccccc1)c1ccco1	none
CCCNC(=O)c1onc(CSc2ccc(F)cc2)c1C(=O)NCCOC	none (no result: PPC-1+TRAIL kill)
O=C(CSc1ccccc1)Nc1ccc2c(c1)C(=O)NC2=O	none (no result: PPC-1+TRAIL kill)
COCCN(C(=O)c1ccc2ccccc2c1)c1c(N)n(Cc2ccccc2)c(=O)[nH]c1=O	none
CN(C)S(=O)(=O)c1ccc(NC(=O)c2cc3ccccc3o2)cc1	none
Cc1cc(COc2ccccc2)oc1C(=O)O	SENP6 inh 95, SENP8 block-2 97, SENP7 inh 100 (no result: PPC-1+TRAIL kill) | SENP8 conf 99 | SENP6 confirm 100 | SENP7 confirm 103 | Casp3 select 88 | SENP luc ctr 98
